Assay results as given in PubChem BioAssay (NCI).
Compounds without any hit were thinned out: in the full panel of roughly 79,000, 15% have a hit. Activity calls are given as the source filed them. Cut-off read from the data, not from the text of the source: active = growth inhibition above about 70%; inactive = the rest.

What was measured:
[1] = NCI Yeast Anticancer Drug Screen. Data for the rad52 strain (AID 147);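 note: 0% = growth of vehicle-treated control cultures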; details: S. cerevisiae rad52 mutant growth inhibition, stronger effect = higher value
Procedure, shortened: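 The repair-mutant yeast strain was incubated with compounds, then growth was read and inhibition derived relative to vehicle.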

[2] = NCI Yeast Anticancer Drug Screen. Data for the wt1 strain (AID 149);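 note: 0% = growth of vehicle-treated wt1 cultures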; details: S. cerevisiae wt1 strain (SPY 50644) growth inhibition, stronger effect = higher value
Procedure, shortened: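 Each compound is tested on wt1 yeast and the loss of growth versus vehicle gives the inhibition value.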

[3] = NCI Yeast Anticancer Drug Screen. Data for the rad50EPP+ strain (AID 151);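 note: 0% = growth of vehicle-treated control cultures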; details: S. cerevisiae rad50 mutant strain, stronger effect = higher value
Procedure, shortened: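 Vehicle-normalised growth inhibition; rad50EPP+ yeast strain, altered in DNA damage repair, compound-treated.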

[4] = NCI Yeast Anticancer Drug Screen. Data for the mgt1 strain (AID 153); details: S. cerevisiae mgt1 mutant growth inhibition, stronger effect = higher value
Procedure, shortened: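 Vehicle-normalized growth inhibition is determined in mgt1 yeast, a strain selected for a defined alteration in DNA repair or cell cycle control.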

[5] = NCI Yeast Anticancer Drug Screen. Data for the rad50 strain (AID 155);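 note: 0% = growth of vehicle-only cultures of the same strain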; details: S. cerevisiae rad50 strain growth inhibition, stronger effect = higher value
Procedure, shortened: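 Vehicle-treated cultures provide the reference for the growth inhibition reported for compound-exposed, repair-deficient yeast.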

[6] = NCI Yeast Anticancer Drug Screen. Data for the mec2-1 strain (AID 157); details: S. cerevisiae mec2-1 strain, stronger effect = higher value
Procedure, shortened: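 Mutant yeast (mec2-1) grown with compound; growth inhibition relative to vehicle control reported.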

[7] = NCI Yeast Anticancer Drug Screen. Data for the sgs1 mgt1 strain (AID 161);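 note: 0% = growth of cultures given vehicle only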; details: S. cerevisiae sgs1 mgt1 strain, stronger effect = higher value
Procedure, shortened: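 Percent growth inhibition was derived by comparing compound-exposed mutant yeast with vehicle-exposed cultures. The strain carries alterations in DNA damage repair.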

[8] = NCI Yeast Anticancer Drug Screen. Data for the CLN2oe strain (AID 163);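 note: 0% = growth of vehicle-only control cultures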; details: S. cerevisiae CLN2oe strain, stronger effect = higher value
Procedure, shortened: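 Compounds are applied to yeast harbouring a defined cell-cycle control change; reduced growth compared with vehicle-treated controls gives the value.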

[9] = NCI Yeast Anticancer Drug Screen. Data for the cln2 rad14 strain (AID 165);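 note: 0% = growth equal to vehicle treated cultures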; details: S. cerevisiae cln2 rad14 strain, stronger effect = higher value
Procedure, shortened: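 Readout is yeast growth inhibition versus vehicle-treated controls, using a strain with cln2 and rad14 alterations exposed to compound.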

[10] = NCI Yeast Anticancer Drug Screen. Data for the bub3 strain (AID 167); details: S. cerevisiae bub3 mutant strain, stronger effect = higher value
Procedure, shortened: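 Mutant yeast screening strain plus compound; vehicle-treated cultures serve as the 0% inhibition reference.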

[11] = NCI Yeast Anticancer Drug Screen. Data for the wt2 strain (AID 169); details: S. cerevisiae wt2 strain growth inhibition, stronger effect = higher value
Procedure, shortened: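 Against vehicle-treated controls, the growth of yeast exposed to each compound was compared, and the inhibition was recorded.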

[12] = NCI Yeast Anticancer Drug Screen. Data for the mlh1 strain (AID 171);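 note: 0% = growth of vehicle-treated control cultures of the same strain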; details: S. cerevisiae mlh1 strain growth inhibition, stronger effect = higher value
Procedure, shortened: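 Measured: yeast growth. Reference: vehicle-treated controls. Organism: strain with a defined alteration affecting DNA damage repair or cell cycle control, treated with compound.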

[13] = NCI Yeast Anticancer Drug Screen. Data for the sgs1 strain (AID 173);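 note: 0% = growth of vehicle-only control cultures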; details: S. cerevisiae sgs1 mutant, stronger effect = higher value
Procedure, shortened: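 Each compound was added to cultures of the altered yeast strain. Growth was recorded, and inhibition was derived by comparison with vehicle controls.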

[14] = NCI Yeast Anticancer Drug Screen. Data for the mlh1 rad18 strain (AID 175); details: S. cerevisiae mlh1 rad18 strain growth inhibition, stronger effect = higher value
Procedure, shortened: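 Genetically defined yeast (DNA repair-deficient) exposed to compounds; growth inhibition determined relative to vehicle.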

[15] = NCI Yeast Anticancer Drug Screen. Data for the rad18 strain (AID 177); details: S. cerevisiae rad18 mutant growth inhibition, stronger effect = higher value
Procedure, shortened: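 Vehicle-treated cultures served as the baseline for scoring compound-induced growth inhibition in DNA-repair-mutant yeast.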

[16] = NCI Yeast Anticancer Drug Screen. Data for the rad14 strain (AID 159);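 note: 0% = growth of vehicle-treated control cultures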; details: S. cerevisiae rad14 strain growth inhibition, stronger effect = higher value
Procedure, shortened: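 Inhibition of growth is reported for a repair-deficient yeast mutant following compound treatment, calculated relative to cultures that received vehicle.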

[17] = at 5.0 µM (retest, dose inferred, filed as 0.5)
[18] = at 50.0 µM (retest, dose inferred, filed as 5.0)

Measured: growth inhibition

CCOC(=O)C#Cc1ccc([N+](=O)[O-])cc1
active: [5]; at 50.0 µM 96% | [6]; at 50.0 µM 95% | [7]; [18] 72% | [9]; at 50.0 µM 96.8% | [10]; at 50.0 µM 95.5% | [14]; at 50.0 µM 96.8%
inactive: [1]; at 1.2 µM 0% | [1]; at 3.7 µM -1% | [1]; at 11.0 µM -6% | [1]; at 33.0 µM 3% | [1]; at 100.0 µM 17% | [2]; at 1.2 µM 2% | [2]; at 3.7 µM 1% | [2]; at 11.0 µM 3% | [2]; at 33.0 µM 8% | [2]; at 100.0 µM 25% | [3]; at 1.2 µM 8% | [3]; at 3.7 µM 4% | [3]; at 11.0 µM 7% | [3]; at 33.0 µM 23% | [3]; at 100.0 µM 61% | [4]; at 1.2 µM 1% | [4]; at 3.7 µM -4% | [4]; at 11.0 µM -6% | [4]; at 33.0 µM 5% | [4]; at 100.0 µM 12% | [5]; at 1.2 µM 0% | [5]; at 3.7 µM 4% | [5]; [17] 15% | [5]; at 11.0 µM 3% | [5]; at 33.0 µM 18% | [5]; [18] 50% | [5]; at 100.0 µM 46% | [6]; at 1.2 µM 4% | [6]; at 3.7 µM -5% | [6]; [17] 12% | [6]; at 11.0 µM 7% | [6]; at 33.0 µM -1% | [6]; [18] 36% | [6]; at 100.0 µM 6% | [7]; [17] 31% | [7]; at 50.0 µM 50.5% | [8]; at 1.2 µM 1% | [8]; at 3.7 µM -2% | [8]; at 11.0 µM -3% | [8]; at 33.0 µM 2% | [8]; at 100.0 µM 10% | [9]; [17] -43% | [9]; [18] -7% | [10]; at 1.2 µM -10% | [10]; at 3.7 µM -24% | [10]; [17] -10% | [10]; at 11.0 µM -1% | [10]; at 33.0 µM 1% | [10]; [18] 28% | [10]; at 100.0 µM -8% | [11]; at 1.2 µM -1% | [11]; at 3.7 µM 1% | [11]; at 11.0 µM 4% | [11]; at 33.0 µM 7% | [11]; at 100.0 µM 11% | [12]; at 1.2 µM -4% | [12]; at 3.7 µM -3% | [12]; at 11.0 µM -10% | [12]; at 33.0 µM -21% | [12]; at 100.0 µM -5% | [13]; at 1.2 µM 1% | [13]; at 3.7 µM 0% | [13]; at 11.0 µM 5% | [13]; at 33.0 µM 6% | [13]; at 100.0 µM 15% | [14]; [17] -20% | [14]; [18] 63% | [15]; at 1.2 µM -1% | [15]; at 3.7 µM -2% | [15]; at 11.0 µM 0% | [15]; at 33.0 µM 15% | [15]; at 100.0 µM 64%

CCCC/C([O-])=C1/C(=O)N(c2ccccc2)N=C1C.CCCC/C([O-])=C1/C(=O)N(c2ccccc2)N=C1C.[Cu+2]
inactive: [1]; at 1.2 µM 1% | [1]; at 3.7 µM 2% | [1]; at 11.0 µM 2% | [1]; at 33.0 µM 1% | [1]; at 100.0 µM -2% | [2]; at 1.2 µM 0% | [2]; at 3.7 µM -1% | [2]; at 11.0 µM -2% | [2]; at 33.0 µM -2% | [2]; at 100.0 µM -3% | [3]; at 1.2 µM -1% | [3]; at 3.7 µM 0% | [3]; at 11.0 µM -1% | [3]; at 33.0 µM -2% | [3]; at 100.0 µM 0% | [5]; at 1.2 µM 1% | [5]; at 3.7 µM 2% | [5]; [17] 28% | [5]; at 11.0 µM 2% | [5]; at 33.0 µM 1% | [5]; [18] 48% | [5]; at 50.0 µM -7.7% | [5]; at 100.0 µM 0% | [6]; at 1.2 µM -3% | [6]; at 3.7 µM -3% | [6]; [17] 10% | [6]; at 11.0 µM -6% | [6]; at 33.0 µM 1% | [6]; [18] 29% | [6]; at 50.0 µM -6.8% | [6]; at 100.0 µM -6% | [16]; at 1.2 µM 0% | [16]; at 3.7 µM 0% | [16]; at 11.0 µM -1% | [16]; at 33.0 µM -2% | [16]; at 100.0 µM -2% | [7]; [17] -2% | [7]; [18] 42% | [7]; at 50.0 µM -13.3% | [8]; at 1.2 µM -4% | [8]; at 3.7 µM -2% | [8]; at 11.0 µM 7% | [8]; at 33.0 µM 0% | [8]; at 100.0 µM 3% | [9]; [17] 27% | [9]; [18] 44% | [9]; at 50.0 µM 32.3% | [10]; at 1.2 µM -1% | [10]; at 3.7 µM -1% | [10]; [17] 26% | [10]; at 11.0 µM -4% | [10]; at 33.0 µM -2% | [10]; [18] 48% | [10]; at 50.0 µM -1% | [10]; at 100.0 µM -5% | [11]; at 1.2 µM 0% | [11]; at 3.7 µM 0% | [11]; at 11.0 µM -1% | [11]; at 33.0 µM -2% | [11]; at 100.0 µM -3% | [12]; at 1.2 µM 0% | [12]; at 3.7 µM -3% | [12]; at 11.0 µM -2% | [12]; at 33.0 µM -3% | [12]; at 100.0 µM -2% | [13]; at 1.2 µM 0% | [13]; at 3.7 µM -1% | [13]; at 11.0 µM -2% | [13]; at 33.0 µM -1% | [13]; at 100.0 µM -1% | [14]; [17] 6% | [14]; [18] 8% | [14]; at 50.0 µM -20.8% | [15]; at 1.2 µM -3% | [15]; at 3.7 µM -4% | [15]; at 11.0 µM -1% | [15]; at 33.0 µM -5% | [15]; at 100.0 µM -3%
